The list is not random: actives were taken first. Their share in the collection is about 19%.
HT1080-NT tox – kills 2HG-producing HT-1080-NT fibrosarcoma cells; HT-1080-NT fibrosarcoma viability, CellTiter-Glo ATP luminescence, 48 h; Potency, µM (highest dose often 46.1 µM), without a hit: top-dose activity, negative = less viability, usual class: cytotoxic; 360,000 compounds, 1.6% hits; AID 686970;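 further: NT is the 2HG producing partner of a matched IDH1 knockdown line; potency means the concentration at half of the fitted maximal effect; 0% = DMSO-treated cells and -100% = media-only wells without cells; nearly all actives have a fitted effect of over 55% in size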
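750 cells/well, RPMI + 5% FBS; 2 h settle, compound pin-transfer, 48 h at 37 degrees C. CellTiter-Glo 10 min RT, luminescence. Normalized to DMSO and media-only wells.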
DT40 TDP1 no CPT – qHTS for Inhibitors of human tyrosyl-DNA phosphodiesterase 1 (TDP1): qHTS in cells in absence of CPT; DT40 Tdp1-/- hTDP1 cells, no CPT, ATP luminescence, 48 h; Potency, µM (top dose mostly 46.2 µM), inactives show top-dose activity change, negative = growth inhibition, most hits filed as inhibitors; 420,000 compounds, 15% hits; further: potency means the concentration at half of the fitted maximal effect; nearly all actives have a fitted effect of over 55% in size
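Seeded 400 DT40-hTDP1 cells/well (vehicle DMSO, no 20 nM CPT); pinned compounds; ≥48 hr at 37 °C; CellTiter-Glo luminescence as viability measure.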
HT1080 IDH1KD tx – toxicity to HT-1080 IDH1 knockdown cells (counter line); Potency, µM (doses to about 46.1 µM), without a hit: at the highest dose activity, negative = toxicity, hits mostly cytotoxic; 360,000 compounds, 2% hits; HT-1080 IDH1 knockdown viability, ATP luminescence, 48 h;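 further: potency means the concentration at half of the fitted maximal effect; 0% = DMSO wells and -100% = cell-free medium wells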
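Viability of IDH1-knockdown HT-1080 fibrosarcoma cells was assessed by CellTiter-Glo after 48 h at 37 °C with titrated compound; concentration-effect curves were classified by fit quality and response size.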
DT40 TDP1 CPT – growth inhibition of DT40 Tdp1-/-;hTDP1 cells with camptothecin (screen for TDP1 inhibitors). chicken DT40 Tdp1-/-;hTDP1 cells + 20 nM CPT, ATP luminescence, 48 h. Potency, µM (top dose mostly 46.2 µM), without a hit: top-dose activity change, negative = growth inhibition, most hits filed as inhibitors. 420,000 compounds, 12% hits. AID 686979; further: potency means the concentration at half of the fitted maximal effect; nearly all actives have a fitted effect of over 55% in size
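Cell growth measured by CellTiter-Glo luminescence after a minimum 48 h, 37 C compound exposure with 20 nM CPT in Tdp1-knockout DT40 cells stably expressing hTDP1, seeded 400/well; qHTS titration format.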
ELG1 DNA repair – inhibitors of ELG1-dependent DNA repair in HEK293T cells | AID 504467 | Potency, µM (series often up to 46.1 µM), without a hit: at the top dose activity change, negative = inhibition, hits mostly inhibitors | HEK293T ELG1-luciferase reporter, luminescence, 16 h; DNA damage induced by 5-fluorouridine | 330,000 compounds, 2.3% hits; further: potency means the concentration at half of the fitted maximal effect; nearly all actives have a fitted effect of over 55% in size
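Reporter activity after DNA damage by 5-fluorouridine is monitored. Compound-treated cells incubate 16 hr at 37 °C, then ONE-Glo is added for 30 min before luminescence reading.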
IL1B secr inh – inflammasome signaling inhibition, IL-1 beta readout; THP-1 LPS/ATP IL-1B secretion, AlphaLISA, 16 h; active compounds read low; activity change, % at 57.5 µM; 360,000 compounds, 4.7% hits; AID 743279; in the data active means activity change below about -50%; inconclusive means mostly about -30% to -49%
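THP-1 cells pretreated 1 hr with compounds (up to 57.5 uM final), then stimulated with LPS (250 ng/mL final) plus ATP (1.25 mM final); secreted IL-1B measured by AlphaLISA after 16 hr, decreased signal indicating inhibition.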
Starred values were filed as active, the others as inactive; u = inconclusive; x = not tested or not shown; [ ] = remark or other dose. Unless noted, the call rests on the fitted dose curve; in most records, active means well fitted curve in the direction sought with a large enough effect; inconclusive means small, poorly fitted or top-dose-only effect, or another doubt; inactive means no such curve, though single readings can be large; an effect the other way counts as inactive or inconclusive. Unless noted, on the % scale 0 is the no-effect control and ±100 the full control effect.

SMILES	HT1080-NT tox	DT40 TDP1 no CPT	HT1080 IDH1KD tx	DT40 TDP1 CPT	ELG1 DNA repair	IL1B secr inh
COc1ccc(C(=O)NCc2nnc(SCC(=O)Nc3nc4ccc(C)cc4s3)o2)cc1OC	-8%	2.3µM*	-18%	4.1µM*	u	24
COc1cccc(C2CC(c3ccc(Br)cc3)=NN2C(=O)c2ccncc2)c1OC (centres undefined)	18µM*	u	18µM*	u	u	-50*
Cc1nn2c(C)c(C(=O)N3CCN(c4ccc(Cl)cc4)CC3)cnc2c1-c1ccc(F)cc1	x	-2%	x	2%	x	x
CCC(O)(c1ccccc1)C(CN1CCOCC1)c1ccccc1 (centres undefined)	0%	-21%	-7%	u	13%	-4
Cc1cnccc1CN(C)Cc1cn(C)nc1-c1cccc(Cl)c1	-7%	u	-9%	u	12%	0
Cc1nc(NCc2ccccn2)c2ccccc2n1	u	10µM*	-11%	13µM*	u	-9
COc1ccc(CCNC(=O)CSC2=NS(=O)(=O)c3cc(F)ccc3N2)cc1OC	-7%	u	-2%	-11%	x	u
CCOc1ccc(-n2cc(C(=O)N3CCC(C)CC3)c3cc(OC)c(OC)cc3c2=O)cc1	6%	15µM*	-10%	16µM*	-22%	-17
Cc1nc2ccc(NC(=O)c3ccc(S(=O)(=O)N(C)c4ccccc4)cc3)cc2s1	-8%	23µM*	u	u	u	-62*
Cc1nn(-c2ccccc2)c(N)c1C1(O)C(=O)N(C)c2ccccc21 (centres undefined)	-4%	u	-1%	23µM*	-10%	10
CCCNC(=O)COc1coc(CN2CCN(c3ccccc3F)CC2)cc1=O	14%	11%	0%	-25%	-2%	0
CC(C)c1ccc(N(C(=O)CNC(=O)c2ccco2)C(C(=O)NC2CCCC2)c2cccnc2)cc1 (centres undefined)	1%	0%	2%	-5%	-6%	-70*
Cc1cc(O)c(C(=O)/C=C/c2ccc(C(C)C)cc2)c(=O)o1	5%	u	14%	-21%	u	-8
COc1ccc(OC)c(C(C)NC(C)=O)c1 (centres undefined)	1%	1%	-6%	-6%	14%	-4
Cc1ccc(C(C)C)c(OCCCCN2CCNCC2)c1	-14%	16µM*	-9%	15µM*	4%	-58*
CCC(C)Nc1sc(S(=O)(=O)CC)nc1S(=O)(=O)c1ccc(C)cc1 (centres undefined)	x	-8%	x	-10%	x	x
O=C(c1ccccc1)c1ccc(NCCCn2ccnc2)c([N+](=O)[O-])c1	-24%	u	-21%	-29%	-12%	-74*
O=C(Nc1cccc(C(F)(F)F)c1)c1csc(COCCO)n1	20%	-17%	14%	-7%	x	0
COCCN1CC(C(=O)NCc2ncccc2C)CCC1=O (centres undefined)	19%	14%	-2%	4%	16%	13
CCN(CC)S(=O)(=O)c1cccc(NC(=O)CN2C(=O)NC3(CCOc4ccccc43)C2=O)c1 (centres undefined)	-4%	u	-25%	16µM*	-23%	8
COc1cc(Nc2nc3ccccc3n3nnnc23)cc(OC)c1OC	14%	9.2µM*	1%	8.2µM*	u	-1
COc1ccc(CCN2CC(C#N)=C3c4cc(OC)c(OC)cc4CCN3C2)cc1OC	0%	u	-12%	u	21µM*	-20
COc1ccc(/C=C/C(=O)OCC(=O)NCc2ccccc2Cl)cc1OC	10%	-21%	15%	-21%	u	11
O=C(Nc1ccc(S(=O)(=O)Nc2ccccc2)cc1)N1CCCC1	x	-14%	x	1%	x	x
CCOC(=O)c1cc(S(=O)(=O)Nc2ccc(OC)cc2OC)cn1C	-1%	u	-1%	-25%	-2%	48

Source: PubChem BioAssay (National Center for Advancing Translational Sciences (NCATS))
